About 1,200 (0.39%) of roughly 310,000 compounds were called active. The rule behind the calls is not given here. Not all results are given here. Entries with a potency or affinity are not part of this list.
The compounds below were run against Large T antigen (Simian virus 40) (UniProt P03070) (assay: TAg ATPase/helicase activity blockers – biochemical (AID 1903)). Conditions: SV40 large T antigen ATPase/helicase inhibition assay; at 20 µM; active compounds read high.
Sequence of Large T antigen (Simian virus 40) (P03070 whole entry, looked up): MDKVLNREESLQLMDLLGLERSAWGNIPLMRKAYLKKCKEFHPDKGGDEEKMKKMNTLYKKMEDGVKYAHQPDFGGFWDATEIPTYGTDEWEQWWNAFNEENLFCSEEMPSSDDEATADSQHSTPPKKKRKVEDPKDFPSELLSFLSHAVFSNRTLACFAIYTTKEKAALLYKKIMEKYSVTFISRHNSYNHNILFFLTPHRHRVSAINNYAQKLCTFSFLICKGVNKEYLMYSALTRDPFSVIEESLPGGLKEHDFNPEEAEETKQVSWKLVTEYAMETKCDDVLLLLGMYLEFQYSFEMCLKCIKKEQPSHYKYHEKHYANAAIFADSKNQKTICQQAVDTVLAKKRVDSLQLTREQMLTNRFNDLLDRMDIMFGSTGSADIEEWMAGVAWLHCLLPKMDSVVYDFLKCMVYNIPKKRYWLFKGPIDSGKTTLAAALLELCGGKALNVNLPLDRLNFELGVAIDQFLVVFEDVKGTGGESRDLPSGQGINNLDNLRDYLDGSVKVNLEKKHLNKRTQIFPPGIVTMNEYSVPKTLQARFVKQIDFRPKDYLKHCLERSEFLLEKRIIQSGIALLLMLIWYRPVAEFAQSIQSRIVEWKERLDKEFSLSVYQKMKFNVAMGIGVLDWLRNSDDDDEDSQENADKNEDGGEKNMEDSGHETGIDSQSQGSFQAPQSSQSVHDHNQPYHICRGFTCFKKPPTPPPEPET

inhibition, inactive:
CCCc1nn(-c2cc(Cl)ccc2OC)c2c1C(=O)CC(C)(C)C2 2.88%, CCCC(=O)N(c1ccc2oc(=O)sc2c1)S(=O)(=O)c1cccs1 34.4%, CC(C)C(=O)N(c1ccc2oc(=O)sc2c1)S(=O)(=O)c1cccs1 22.8%, CC(C)C(=O)N(c1ccc2oc(=O)sc2c1)S(=O)(=O)c1ccccc1 25.6%, CC(=O)N(c1ccc2oc(=O)sc2c1)S(=O)(=O)c1ccc(C(=O)O)cc1 23.9%, Cc1ccsc1C(=O)OCC(=O)NCc1ccc2c(c1)OCO2 20.1%, O=C(O)C1CC=CCC1C(=O)N1CCCC1 (configuration not stated) -0.98%, O=C1NC(=O)/C(=C\c2ccsc2)N1 2.09%, COc1c(-c2ccc(O)c(O)c2)oc2cc(O)cc(O)c2c1=O 9.05%, COCOc1cc(O)c2c(=O)c(OCOC)c(-c3ccc(OCOC)c(OCOC)c3)oc2c1 7.99%, CCn1c(SCC(=O)Nc2nccs2)nnc1-c1ccc(S(=O)(=O)N2CCCCCC2)cc1 -0.295%, Cc1ccc(S(=O)(=O)N2CCCC(C(=O)NCC3CCCO3)C2)cc1 (configuration not stated) 3.23%, Cc1ccc(S(=O)(=O)N2CCN(S(=O)(=O)c3ccccc3)C2)cc1 6.18%, O=S(=O)(c1ccc(Cl)cc1)N1CCCCCC1 20.7%, CC1CN(S(=O)(=O)c2ccccc2)C(C)CN1S(=O)(=O)c1ccccc1 (configuration not stated) 8.4%, CN1CCN(S(=O)(=O)c2ccc(Cl)cc2)CC1 0.99%, CCCN(CCC)C(=O)Cc1coc2ccc3ccccc3c12 3.36%, Cc1cc2cc(CNC(=O)Nc3ccccc3)ccc2n1C 4.59%, O=C1NCCN/C1=C\C(=O)c1ccc(Cl)cc1 12.3%, CCOc1ccc(NC(=O)COn2nnc3ccc(S(=O)(=O)N4CCOCC4)cc32)cc1 11.2%, O=c1cc(-c2ccccc2[N+](=O)[O-])oc2ccccc12 1.45%, Cc1c2cc(O)c(=O)cc-2oc2cc(O)c(O)cc12 57.6%, CCOc1ccccc1-c1c2cc(O)c(=O)cc-2oc2cc(O)c(O)cc12 15.8%, COc1ccc(OC)c(-c2c3cc(O)c(=O)cc-3oc3cc(O)c(O)cc23)c1 73.4%, CCOc1ccccc1NC(=O)CSc1nnc(CNC(=O)c2cc(OC)c(OC)c(OC)c2)o1 5.49%, COc1ccccc1CNC(c1ccccc1)c1ccccc1 21.1%, COc1ccc(C2NC(c3ccc(OC)c(OC)c3OC)C(C)C(=O)C2C)c(OC)c1OC (configuration not stated) -0.23%

Source: PubChem BioAssay AID1903 (Southern Research Specialized Biocontainment Screening …, 2009)
